The values below come from ChEMBL document CHEMBL3988442, “University of Dundee, Small-Polar-MMV Screening Library” (2021).

The structures appear in SMILES notation.

For this assay, the target named is AMP-activated protein kinase, AMPK (Homo sapiens) (UniProt P54646+O43741+P54619+Q9UGJ0+Q9Y478+Q13131+Q9UGI9). Briefly: AMP-dependent Kinase enzyme assay. An in vitro enzyme assay that detects ADP turnover that is directly proportional to AMPK activity. This uses naive AMPK that is activated during the assay with MK-8722. In kind it is functional. Details: scale not given: direction of the effect not stated beside the values. The conditions noted are these: 30 µM.
For the compound `Cc1nnc(CN(C)CC(=O)N2CCCC(C(F)(F)F)C2)n1C` (stereo not given), the Percent Effect was 14.3%.
For the compound `CC(C)c1ccccc1OCCNC(=O)N1CCC(CC(N)=O)CC1`, the Percent Effect was -3.47%.
As to `COc1cc2c(cc1CNCc1ccnc(-n3cccn3)c1)OC(C)C2` (stereo not given), the Percent Effect was -1.78%.
Take `Nc1nc(CC(=O)N2CCCC(CCc3cccc(F)c3)C2)cc(=O)[nH]1` (stereo not given): the Percent Effect was -9.77%.
Turning to `NCC1Cc2cccc(-c3ccc(O)c(F)c3)c2O1` (stereo not given), the Percent Effect was found to be 89.9%.
With `Cc1ccc(C(=O)NCCN2CCOCC2)cc1N(C)S(C)(=O)=O`, the Percent Effect turned out to be 4.72%.
Take `COC(=O)c1ccc(OCCn2cnc(C#N)n2)cc1`: the Percent Effect came out at 0.636%.
Consider `Cc1cc(-c2cnc(N3CCN(C)CC3)nc2C(C)C)on1`, for which the Percent Effect amounted to 16.2%.
`CC(C)N(Cc1ccccn1)C(=O)CCC(=O)c1ccccc1`: the Percent Effect was -4.49%.
`Cc1cnn(C2CN(CCOc3cccc(C#N)c3)C2)c1`: the Percent Effect came to 3.61%.
Take `CCN(CCOC)C(=O)c1cc(COc2ccc3c(c2)CCCC3)on1`: the Percent Effect stood at 0.118%.
`CN(Cc1ccsc1)C(=O)c1nc(N2CCCCC2)ncc1Cl`: the Percent Effect worked out at 0.035%.
Then `CCNC(=O)[C@@H]1C[C@@H](N)CN1C(=O)c1cc2ccccc2[nH]1`, with 8.12%.
With `O=C(O)c1ccn(-c2cccc(NC(=O)c3ccccc3Cl)c2)n1`, the Percent Effect turned out to be 0.768%.
In the case of `COCCC(=O)N1CCCC(CCc2ccc(F)c(F)c2)C1` (stereo not given), the Percent Effect stood at 8.62%.
With `Cc1noc(CCNC(=O)C2CSCN2C(=O)C2CCCC2)n1` (stereo not given), the Percent Effect was found to be 3.34%.
Turning to `Fc1cccc(-c2n[nH]cc2-c2nc(CN3CCOCC3)no2)c1`, the Percent Effect was found to be 5.95%.
The result for `CCN1CC(COC(=O)c2cc(C)nn2CC)CC1=O` (stereo not given) reads 5.06%; that for `CC(C)(C)c1noc(CCCC(=O)N2CCNC(=O)CC2)n1`, -2.76%.
`O=C(NCCS(=O)(=O)N1CCN(c2ncccn2)CC1)C1CCCC1`: the Percent Effect is -1.53%.
